An excerpt weighted towards active compounds, which were near 11% of everything screened.
IL-1B inflam inh: inhibitors of inflammasome signaling (IL-1 beta secretion); activity change, % at 57.5 µM; AID 743279; THP-1 LPS/ATP IL-1B secretion, AlphaLISA, 16 h; active compounds read low; 360,000 compounds, 4.7% hits; in the data active = activity change below about -50%; inconclusive = mostly about -30% to -49%; also: % is scaled to controls: 0 for no effect and ±100 for the full control effect
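Secreted IL-1B measured by AlphaLISA bead assay after 16 h compound exposure of THP-1 cells; compounds (final up to 57.5 uM) added 1 h before LPS (250 ng/mL) and ATP (1.25 mM) stimulation; lower signal means less secretion.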
MCF10A rereplic: DNA re-replication induction in MCF 10a cells. MCF 10A DNA re-replication, Hoechst nuclear intensity, 48 h. Potency, µM (series often up to 46.1 µM), without a hit: at the top dose activity, positive = re-replication, most hits filed as activators. 350,000 compounds, 2.9% hits. AID 624296; also: potency is read from the fitted curve at half-maximal effect; % of control where 0% means no effect; nearly all actives have a fitted effect of over 50% in size
SW480 rereplic: induces DNA re-replication in SW480 colon adenocarcinoma cells | 340,000 compounds, 1.8% hits | Potency, µM (series often up to 46.1 µM), without a hit: top-dose re-replication activation, usual class: activators | AID 624297 | SW480 DNA re-replication, Hoechst DNA content imaging, 48 h; also: potency is read from the fitted curve at half-maximal effect; % of control where 0% means no effect; nearly all actives have a fitted effect of over 55% in size
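Per well, 250 cells were exposed to pinned compound for 48 hr. Nuclear DNA was visualised with Hoechst (40 min, 37 C) and total object intensity recorded by fluorescence scanning.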
VP16 counter: Gal4-VP16 reporter inhibition counter-screen; Drosophila S2 Gal4-VP16 UAS-luciferase, luminescence, 20 h; Potency, µM (top dose mostly 53.6 µM), inactives show at the highest dose activity, negative = inhibition, most hits filed as inhibitors; 310,000 compounds, 3.5% hits;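 also: Gal4-VP16 expression switched on by copper sulfate through the metallothionein promoter; potency is read from the fitted curve at half-maximal effect; % is scaled to controls: 0 for no effect and ±100 for the full control effect; nearly all actives have a fitted effect of over 50% in size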
RORgamma inh: blocks mouse ROR gamma transcriptional activity; P51450; Drosophila S2 Gal4-RORgamma UAS-luciferase reporter, 20 h; Potency, µM (highest dose often 53.6 µM), without a hit: at the highest dose activity change, negative = inhibition, hits mostly inhibitors; 310,000 compounds, 5.4% hits; also: potency is read from the fitted curve at half-maximal effect; % is scaled to controls: 0 for no effect and ±100 for the full control effect; nearly all actives have a fitted effect of over 60% in size
Target sequence (P51450 whole entry, looked up, the tested form may be a part): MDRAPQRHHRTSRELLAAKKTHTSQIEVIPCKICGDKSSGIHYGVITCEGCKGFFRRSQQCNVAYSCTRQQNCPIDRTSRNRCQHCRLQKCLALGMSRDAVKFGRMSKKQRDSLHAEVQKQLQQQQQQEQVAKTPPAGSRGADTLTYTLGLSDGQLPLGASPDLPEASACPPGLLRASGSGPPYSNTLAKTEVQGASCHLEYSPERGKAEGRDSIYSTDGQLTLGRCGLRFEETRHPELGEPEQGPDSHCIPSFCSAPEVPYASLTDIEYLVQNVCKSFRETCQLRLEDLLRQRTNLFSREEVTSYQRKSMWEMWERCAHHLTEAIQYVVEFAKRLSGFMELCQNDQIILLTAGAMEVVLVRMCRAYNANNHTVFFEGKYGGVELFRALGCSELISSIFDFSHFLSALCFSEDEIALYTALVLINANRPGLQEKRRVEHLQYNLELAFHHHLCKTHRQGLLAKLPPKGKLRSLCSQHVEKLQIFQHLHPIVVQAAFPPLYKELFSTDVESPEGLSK
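Drosophila Schneider cells stably carrying a metallothionein-driven Gal4 DBD–ROR gamma fusion and a UAS-Photinus luciferase reporter were exposed to compound for 1 hr, then induced with copper sulfate (700 uM final) for 20 hr at ambient temperature before luminescence reading.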
* hit, by the source's call; ? = inconclusive; nt = no result given; [ ] = another dose, or the depositor's remark. Unless noted, calls follow the shape of the dose curve; as a rule, active = well fitted curve in the direction sought with a large enough effect; inconclusive = small, poorly fitted or top-dose-only effect, or another doubt; inactive = no such curve, though single readings can be large; an effect the other way counts as inactive or inconclusive.

SMILES	IL-1B inflam inh	MCF10A rereplic	SW480 rereplic	VP16 counter	RORgamma inh
CCN(CC)C1=N/C(=C\c2ccc(OC)cc2)C(=O)N1c1ccccc1	?	18.4µM*	16.4µM*	2.7%	0.3%
O=C(C1COc2ccccc2O1)N1CCN(Cc2ccc(Br)cc2F)CC1 (centres undefined)	-63.5*	20.6%	-5.6%	-21.9%	?
CCCOc1ccc(C(=O)NNC(=S)NC(=O)c2ccccc2)cc1	8.0	6.2%	?	?	10µM*
Cc1ccc(N(C(=O)CCCC(=O)Nc2ccccn2)C(C(=O)NC2CCCC2)c2ccc(O)cc2)cc1C (centres undefined)	-75.1*	-0.7%	?	-6.3%	22.1%
CCn1nc(NC(=O)COC)c2cc3cccc(C)c3nc21	-5.1	-0.4%	?	-12.5%	14.9%
Cc1ccnc(NS(=O)(=O)c2ccc(NC(=O)c3ccc([N+](=O)[O-])s3)cc2)n1	-21.3	11.6µM*	18.4µM*	-12.1%	0.9%
Cc1ccc(C(=O)N/C(=C\c2cccs2)C(=O)NCCc2c[nH]c3ccccc23)cc1	-62.8*	7.1%	-3.7%	-7.5%	25.5%
CC(C)S(=O)(=O)c1csc(C(=O)NN)c1Cl	1.0	-1.9%	-20.2%	-17.6%	10µM*
Cc1ccc2[nH]c(=O)c(C3C(C#N)=C(N)Oc4c3ccc3cccnc43)cc2c1 (centres undefined)	?	?	?	-0.8%	-5.6%
COc1ccc(NC(=S)NC(C)Cc2cccs2)cc1 (centres undefined)	-13.5	9.4%	-5.6%	2.82µM*	14.1µM*
O=C(NC(=S)Nc1ccc(CN2CCOCC2)cc1)c1cc2ccccc2o1	-6.0	2.3%	-4.9%	-11.9%	10.3%
CS(=O)(=O)N(CC(=O)N1CCc2ccccc2C1)c1ccccc1F	10.5	-2.0%	3.1%	nt	nt
Cc1ccc(NC(=S)NC2CC3CCCC(C2)N3Cc2cccs2)cc1 (centres undefined)	-74.1*	?	23.5%	?	4.47µM*
CN1Cc2sc(NC(=S)NC(=O)c3ccccc3)c(C#N)c2CC1(C)C	nt	?	-5.4%	?	3.16µM*
O=[N+]([O-])c1ccc(Oc2ccc(S(=O)(=O)Nc3ccccc3)cc2)cc1	-72.2*	?	0.5%	?	24.7%
CCCn1c(=O)c(C(=O)Nc2ccccc2C(=O)OCC)c(O)c2ccccc21	37.7	11.2µM*	?	3.2%	-10.2%
Cc1cc(NC(=O)CSc2nc3cc(Cl)ccc3o2)no1	46.3	8.6%	9.3%	-22.1%	12.6µM*
COc1ccc(-n2c(C)cc(C(=O)CN3C(=O)C(=O)N(Cc4ccccc4)C3=O)c2C)cc1	23.0	5.8µM*	8.4%	-3.9%	-25.5%
C=CCn1c(Cc2nc3ccccc3[nH]2)n[nH]c1=S	12.5	20.6%	-10.6%	nt	-8.9%[0.365 µM]
COc1ccc(-c2nc(SC(C)C(=O)NC3CC3)n[nH]2)cc1 (centres undefined)	-9.9	1.2%	3.9%	nt	nt
Oc1ccc(C[C@@H]2CNCCN2CCc2cccc(F)c2)cc1	-17.9	-4.0%	8.6%	nt	nt
Cc1ccc(CN2CCN(/N=C/c3ccc(Cl)c([N+](=O)[O-])c3)CC2)cc1	-73.7*	6.2%	-20.6%	13.7%	13.0%
CCN(CCNC(=O)C1CCN(S(=O)(=O)c2c(C)noc2C)CC1)c1ccccc1	4.8	?	-4.6%	-1.0%	0.5%
CCn1nc2cc(C(=O)NCC34CC5CC(CC(C5)C3)C4)ccc2c1OC	-0.3	-11.4%	-22.9%	?	7.08µM*
COc1ccc(/C=C/c2c([N+](=O)[O-])c(=O)n(C)c(=O)n2C)c(OC)c1	-27.7	19.3%	-0.7%	-11.1%	-18.9%
SMILES	IL-1B inflam inh	MCF10A rereplic	SW480 rereplic	VP16 counter	RORgamma inh
FC(F)(F)c1ccnc(NCc2ccc(Cl)cc2)n1	-55.3*	13.7%	-0.7%	-4.9%	-8.8%
COc1ccc(CCc2ccnc3ccccc23)cc1	-62.2*	14.6%	-4.4%	nt	nt
NCCSc1c(-c2ccc(F)cc2)[nH]c2ccccc12	-71.2*	10.3%	3.3%	2.4%	6.6%
Cc1c(NC(=O)c2cccc(NC(=O)COc3cccc(Br)c3)c2)c(=O)n(-c2ccccc2)n1C	1.7	-4.3%	-5.7%	nt	nt
c1cncc(-c2nc3ccccc3s2)c1	-11.4	6.1%	-26.1%	4.5%	-3.0%
Cc1cccc(C)c1NC(=O)C(c1ccccc1)N1CCC(Cc2ccccc2)CC1 (centres undefined)	28.0	nt	nt	nt	nt
CCCOc1ccc(C(=O)NNC(=S)NC(C)=O)cc1	63.2	?	?	7.7%	1.8%
Cc1cc(C(=O)CN2c3cccc4cccc(c34)S2(=O)=O)c(C)n1C	62.0	3.66µM*	3.26µM*	nt	nt
CC(C)(C)c1cn(-c2ccc(F)cc2)c(=S)[nH]1	0.0	-3.3%	-0.5%	10µM*	8.91µM*
COc1ccc(NC(=O)N2CC[C@@]3(CCCNC3)C2)cc1	nt	nt	nt	-12.7%	23.6%
Cc1cc(C)c2cc(C#N)c(N3CCCN(S(=O)(=O)c4ccccc4)CC3)nc2c1	29.3	4.1%	5.0%	nt	nt
O=C(O)c1ccc(Cl)cc1Cl	nt	nt	nt	20.0%	0.2%
COc1ccc(OCc2n(CC(=O)OC3CC(C)CCC3C(C)C)c3ccccc3[n+]2C)cc1 (centres undefined)	-57.5*	?	26.4%	?	?
COCCN(C(=O)c1ccc(-c2ccc(Cl)cc2)o1)c1c(N)n(Cc2ccccc2)c(=O)[nH]c1=O	3.8	1.1%	-4.6%	nt	nt
COc1cc(C(=O)NC2CCCc3c2cnn3-c2ccccc2F)cc(OC)c1OC (centres undefined)	-21.4	7.8%	-10.5%	5.01µM*	-36.3%
COC(=O)Cc1ccc(NC(=S)N2CCC(Cc3ccccc3)CC2)cc1	13.6	0.3%	-5.6%	?	14.1µM*
COc1cccc(C2(O)CCN(C(=O)c3cccs3)CC2)c1	16.8	-1.9%	1.2%	10.0%	-9.8%
COc1ccccc1CN(C)C(=O)COC(=O)c1c(C)noc1C	29.9	6.6%	0.4%	nt	nt
COc1cc(NC(=NS(=O)(=O)c2ccccc2)c2ccccc2)ncn1	10.9	-1.0%	-1.4%	nt	nt
COCCN1CCN(c2cc(-c3ccccc3)nc3cc(-c4cccc(F)c4)nn23)CC1	-79.4*	20.6µM*	?	-20.9%	?
C=CCNc1nc(NCC)nc(N2CCOCC2)n1	5.1	0.5%	-5.0%	-23.3%	2µM*
CNC(=O)C[C@H]1C(=O)N(c2ccc(Br)cc2)C[C@@H]1C	2.2	nt	nt	nt	nt
CC(C)C[C@H](NC(=O)c1[nH]cnc1C(=O)N[C@@H](C)C(=O)OCc1ccccc1)C(=O)OCc1ccccc1	-4.8	8.8%	18.7%	nt	nt

Screening data: PubChem BioAssay, National Center for Advancing Translational Sciences (NCATS)
